Results on 86 molecules are retold here after article PMC4336329 (PLoS ONE, 2015).

The structures appear in SMILES notation. Out of some 310,000 compounds screened, about 14,000 (4.5%) showed an effect of 50% or more. The effect is printed as a negative number. The sample holds strong results, similar compounds and a random draw of the others, so the mix is not that of the screen.
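Further: peak tail current of the secondary pulse compared with the same well before compound.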

The experiment deals with human ether-à-go-go-related gene (hERG) potassium channel (human, UniProt Q12809). Kind of experiment: primary screen, population patch clamp on CHO cells stably expressing hERG; higher = less effect of the substance.
human ether-à-go-go-related gene (hERG) potassium channel, sequence (Q12809 whole entry, looked up): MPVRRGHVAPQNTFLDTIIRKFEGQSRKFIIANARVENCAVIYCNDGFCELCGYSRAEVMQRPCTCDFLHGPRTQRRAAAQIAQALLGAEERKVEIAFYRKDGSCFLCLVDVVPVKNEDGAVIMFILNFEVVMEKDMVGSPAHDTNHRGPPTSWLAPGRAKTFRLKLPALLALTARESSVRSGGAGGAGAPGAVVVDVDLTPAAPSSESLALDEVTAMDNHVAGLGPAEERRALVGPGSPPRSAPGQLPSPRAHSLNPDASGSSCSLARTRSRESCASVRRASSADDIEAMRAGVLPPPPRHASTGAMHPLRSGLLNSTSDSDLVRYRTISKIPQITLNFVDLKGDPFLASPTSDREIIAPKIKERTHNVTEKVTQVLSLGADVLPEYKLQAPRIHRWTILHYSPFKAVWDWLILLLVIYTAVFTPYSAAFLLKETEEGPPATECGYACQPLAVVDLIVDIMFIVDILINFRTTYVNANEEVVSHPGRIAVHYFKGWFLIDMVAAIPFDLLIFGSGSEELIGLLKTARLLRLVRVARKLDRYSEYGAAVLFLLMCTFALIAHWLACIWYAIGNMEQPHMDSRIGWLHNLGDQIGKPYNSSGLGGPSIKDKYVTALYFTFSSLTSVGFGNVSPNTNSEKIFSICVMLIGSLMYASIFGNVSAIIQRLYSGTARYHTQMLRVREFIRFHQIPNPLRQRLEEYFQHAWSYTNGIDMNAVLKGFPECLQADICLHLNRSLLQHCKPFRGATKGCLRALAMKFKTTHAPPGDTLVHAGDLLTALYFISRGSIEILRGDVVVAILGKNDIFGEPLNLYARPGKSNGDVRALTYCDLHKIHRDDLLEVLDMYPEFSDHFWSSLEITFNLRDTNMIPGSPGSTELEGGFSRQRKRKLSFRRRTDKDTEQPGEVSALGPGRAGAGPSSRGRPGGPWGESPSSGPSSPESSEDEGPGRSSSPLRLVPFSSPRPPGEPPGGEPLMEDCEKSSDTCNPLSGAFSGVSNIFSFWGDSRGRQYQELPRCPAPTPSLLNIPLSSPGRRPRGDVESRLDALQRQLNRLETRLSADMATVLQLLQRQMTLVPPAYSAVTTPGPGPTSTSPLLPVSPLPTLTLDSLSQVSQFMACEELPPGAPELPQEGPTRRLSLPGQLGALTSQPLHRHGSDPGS
For the molecule `O=C(CSc1nnc(NC(=O)C2CC2)s1)NCc1ccco1`, the “hERG current change (%, negative = inhibition) at 10uM” value is listed as -4.21%.

For the molecule `O=C(Nc1ccc(C(=O)N2CCCCC2)cc1)c1ccc([N+](=O)[O-])cc1`, the “hERG current change (%, negative = inhibition) at 10uM” value is -1.34%.

On to `Cc1ccc(Oc2ccc(C(=O)NC3CCSC3=O)cn2)cc1` (centres unmarked), for which the “hERG current change (%, negative = inhibition) at 10uM” value is on record as 12%. In the case of `CNc1ccc(Oc2c(F)c(F)nc(F)c2F)cc1` it was -0.34%. In the case of `O=C(CCNC(=O)c1ccccc1Cl)Nc1nc(-c2ccccc2Cl)cs1` it was -7.92%; in that of `CCCCc1cc(=O)oc2c(C)c(OCC(=O)N3CCC(C(N)=O)CC3)ccc12`, -16.7%.

As to `CC1CCN(S(=O)(=O)c2ccc3ncn(CC(=O)N(C)Cc4ccccc4)c(=O)c3c2)CC1`, the “hERG current change (%, negative = inhibition) at 10uM” value is on record as -61.7%. As to `CCN1CCN(c2cc(C)c3cc(NC(=O)c4ccc(OC)c(OC)c4)ccc3n2)CC1`, the “hERG current change (%, negative = inhibition) at 10uM” value stood at -46%.

Take `O=C(OCc1cc(Cl)ccc1OC(F)F)c1cncc(Br)c1`: the “hERG current change (%, negative = inhibition) at 10uM” value is recorded as 5.33%. `O=C1CCC(C(=O)N(Cc2ccco2)C2(C(=O)NC3CCCC3)CCCCC2)N1` (centres unmarked): the “hERG current change (%, negative = inhibition) at 10uM” value came out at 13.4%. Turning to `Cc1ccc(/C=N/NC(=O)CSc2nc3ccccc3n2Cc2ccc(Cl)cc2)o1`, the “hERG current change (%, negative = inhibition) at 10uM” value is on record as -16.2%. As for `COc1ccc(CC(C)NCCC(c2ccccc2)c2ccccc2)cc1` (centres unmarked), the “hERG current change (%, negative = inhibition) at 10uM” value is reported as -71.5%.

As for `CSc1sc(-c2n[nH]c(=S)n2C)c2c1C=CCC2`, the “hERG current change (%, negative = inhibition) at 10uM” value is -56.8%.

With `CN(CCCC(=O)Nc1ccc(OC(F)F)cc1)S(=O)(=O)c1ccc(F)cc1`, the “hERG current change (%, negative = inhibition) at 10uM” value is given as -71.3%. Regarding `CCN(CC)C(=O)C1CCCN(c2ccccc2[N+](=O)[O-])C1` (centres unmarked), the “hERG current change (%, negative = inhibition) at 10uM” value is given as -1.67%. The figure for `COc1cccc(CNC(=O)CCC2CCCN(Cc3cc4ccccc4o3)C2)c1` (centres unmarked) is -75.6%. Turning to `COc1cccc(OCc2cc(C(=O)N3CCN(C)C(c4ccccc4)C3)no2)c1` (centres unmarked), the “hERG current change (%, negative = inhibition) at 10uM” value is -6.09%. Regarding `COC(=O)c1cn(CC(=O)N2CCCCCC2)c2ccccc12`, the “hERG current change (%, negative = inhibition) at 10uM” value was -40.1%. The figure for `CCOC(=O)N1CCN(S(=O)(=O)/C=C/c2ccccc2)CC1` is -17.5%; for `COc1cccc(OC)c1OCCCCN1CCCCC1.O=C(O)C(=O)O` it is -2.55%; for `CCOc1ccc2nc(NS(=O)(=O)c3cccs3)sc2c1` it is 20.8%.

Turning to `COC(=O)COc1ccc(-c2nccc(-c3ccccn3)n2)cc1`, the “hERG current change (%, negative = inhibition) at 10uM” value is 13.3%. As to `Cc1ccc(-n2c(SCC(=O)Nc3ccc(N4CCOCC4)cc3)nc3ccccc3c2=O)cc1`, the “hERG current change (%, negative = inhibition) at 10uM” value was 6.08%. In the case of `O=C(Oc1cccc([N+](=O)[O-])c1)N1CCCCC1` it was -0.619%. For `O=C(CSc1nc(-c2ccccc2)cc(=O)[nH]1)N1CCOCC1`, the “hERG current change (%, negative = inhibition) at 10uM” value amounted to 5.84%.

On to `CCOc1ncccc1C(=O)OCC(=O)Nc1cc(S(=O)(=O)N(CC)CC)ccc1C`, for which the “hERG current change (%, negative = inhibition) at 10uM” value is reported as -42.8%. In the case of `COc1cc(OC)cc(C(=O)OCC(=O)c2cc(C)n(CC3CCCO3)c2C)c1` (centres unmarked) it was -39%; in that of `CCCn1c(CN2CCN(C)CC2)nc2ccccc21`, -9.68%. In the case of `O=C(COc1ccc(Cl)cc1)NCCCNC(=O)c1cnccn1` it was -10.2%; in that of `CC(C)(C)NCc1ccccc1OCc1cccs1.Cl`, 6.17%. The figure for `Cc1ccc2oc(C(=O)NCC(c3ccco3)N3CCCC3)c(C)c2c1` (centres unmarked) is -33.8%. Regarding `COc1cc(OC)cc(C(=O)NCCCNC(=O)c2cccnc2)c1`, the “hERG current change (%, negative = inhibition) at 10uM” value was 7.43%. In the case of `COc1cc(N2C(=O)CC3(CCCC3)CC2=O)cc(OC)c1OC` it was 4.04%. Take `CN1CCN(C(=O)/C(=C/c2ccc([N+](=O)[O-])cc2)NC(=O)c2ccccc2)CC1`: the “hERG current change (%, negative = inhibition) at 10uM” value is recorded as -81.5%. The figure for `CCOCCCNC(=O)C1CCN(c2cc(C)nc3c(-c4ccc(OC)c(OC)c4)c(C)nn23)CC1` is -7.5%; for `COc1cc(CN2CCCC(N3CCN(c4ccc(F)cc4)CC3)C2)ccc1F` (centres unmarked) it is -64.4%; for `O=C(CN1C(=O)S/C(=C\c2ccc(C(=O)O)cc2)C1=O)Nc1ccccc1` it is 19%. The figure for `COc1ccc(N(C(=O)c2snc(C(N)=O)c2N)C(C(=O)NC2CCCC2)c2cccs2)cc1OC` (centres unmarked) is -1.74%. The figure for `CS(=O)(=O)Nc1ccc(C2=NN(S(C)(=O)=O)C(c3ccccc3)C2)cc1` (centres unmarked) is -73.6%; for `CC(C)NC1=C(Cl)C(=O)c2ccccc2C1=O` it is 4.34%; for `CCOC(=O)c1nn(-c2ccccc2)c2nnc(Cc3ccc(Cl)cc3)c(=O)n12` it is 3.57%. Regarding `COc1ccc2c(c1OC)C(=O)N(c1nc(SC)n[nH]1)C2=O`, the “hERG current change (%, negative = inhibition) at 10uM” value is 18.3%.

For `Cc1ccccc1NC(=S)N/N=C1\CC(C)(C)Oc2ccc(O)cc21`, the “hERG current change (%, negative = inhibition) at 10uM” value is 42.1%. The figure for `CCOC(=O)N1CCC(N2CCN(Cc3ccccc3)C(CCO)C2)CC1` (centres unmarked) is -9.9%. For the molecule `Clc1ccc(-c2nnc3c4ccccc4nc(N4CCOCC4)n23)cc1Cl`, the “hERG current change (%, negative = inhibition) at 10uM” value is -64.7%. Regarding `Cc1ccc([N+](=O)[O-])cc1S(=O)(=O)Nc1ccccn1`, the “hERG current change (%, negative = inhibition) at 10uM” value is 9.5%. In the case of `COc1ccccc1CNC(=O)C1CCN(Cc2nc(-c3cccc(Cl)c3)oc2C)CC1` it was -78%; in that of `CCOc1ccccc1NC(=O)C(c1ccccc1)N1CCN(C(=O)c2ccco2)CC1` (centres unmarked), -57.7%; in that of `COc1ccc(N2CCN(c3ccnc4cc(Cl)ccc34)CC2)cc1`, -36.5%. The figure for `CCOc1ccc(C(=O)NCC(=O)Nc2ccncc2)cc1OCC` is 4.58%. The figure for `O=C(NCC1CCCO1)c1onc(CSc2ccccc2)c1C(=O)O` (centres unmarked) is 10.1%.

For the molecule `Cn1c(=O)n(Cc2ccccc2)c(=O)c2c1nc1n2CCN1Cc1ccco1`, the “hERG current change (%, negative = inhibition) at 10uM” value is -36.7%. In the case of `CCCCCn1c(C(C)NC(=O)CCC)nc2ccccc21` (centres unmarked) it was -48.4%. The figure for `Cc1ccc(NC(=O)CCNS(=O)(=O)c2ccc3[nH]c(=O)oc3c2)cc1C` is 9.43%; for `COc1ccc(C(CC(=O)O)NC(C)=O)cc1OC` (centres unmarked) it is 10.4%. In the case of `Cc1oc(-c2cccc(C(F)(F)F)c2)nc1CN1CCC[C@H]1CO` it was -35%; in that of `CN(C)Cc1c(C(=O)N/N=C/CCc2ccccc2)nnn1-c1nonc1N`, -31.1%; in that of `CC(=O)c1ccc(OCC(C)C)c(CC(C(N)=O)C(N)=O)c1`, 19.2%. `O=C(N[C@H]1CCC(=O)N([C@H](CSc2ccccc2)Cc2ccccc2)CC1)OCc1ccccc1`: the “hERG current change (%, negative = inhibition) at 10uM” value is -37.6%. As for `Fc1ccc(-n2cc(CNCCc3ccccn3)c(-c3ccccc3Cl)n2)cc1`, the “hERG current change (%, negative = inhibition) at 10uM” value is reported as -89.9%. In the case of `CCC1Oc2ccc(C)cc2N(CC(=O)NCCCN2CCCC2)C1=O` (centres unmarked) it was -34.7%; in that of `O=C(CO/N=C/c1ccc(OC(F)F)cc1)NC1CCCC1`, -49%. On to `COC(=O)c1cccc(Nc2ncnc3ccc(C)cc23)c1`, for which the “hERG current change (%, negative = inhibition) at 10uM” value stood at -20.9%.

Consider `COc1cc(C(=O)OCC(=O)c2cc(C)n(CC3CCCO3)c2C)cc(OC)c1C` (centres unmarked), for which the “hERG current change (%, negative = inhibition) at 10uM” value is -68%. In the case of `COCCNC(=O)/C(=C/c1ccccc1Cl)c1ccccc1` it was -0.406%. For the molecule `Cc1ccc(CSCC(=O)NCCCN2CCOCC2)cc1`, the “hERG current change (%, negative = inhibition) at 10uM” value was 11.4%. Take `O=C(c1ccc(Cn2cc(Cl)c([N+](=O)[O-])n2)cc1)N1CCN(Cc2ccccc2)CC1`: the “hERG current change (%, negative = inhibition) at 10uM” value is reported as -12.5%.

As for `CSc1ccc(CN(C)C(=O)c2cc(=O)c3ccccc3o2)cc1`, the “hERG current change (%, negative = inhibition) at 10uM” value was -71.4%. The figure for `O=C(C1=C[C@H](c2ccccc2)C[C@H](OCc2ccc(CO)cc2)O1)N1CCN(Cc2ccccc2)CC1` is -41.2%; for `Cc1ccc(C2OC(=O)C=C2c2ccccc2)cc1` (centres unmarked) it is 3.71%.

With `Clc1ccc(C(c2nnnn2CCc2ccccc2)N2CCSCC2)cc1` (centres unmarked), the “hERG current change (%, negative = inhibition) at 10uM” value was 0.814%. The figure for `CCCCCCSc1ccc([C@@H]2[C@H]3C(=O)N(CC)C(=O)[C@H]3[C@]3(C(=O)OC)CCCN23)cc1.O=C(O)C(F)(F)F` is -7.59%; for `COc1ccc2sc(C)nc2c1NC(C)=O` it is 9.21%; for `CN(CC(=O)Nc1ccc(Cl)cc1)C(=O)CCNC(=O)c1ccc(Cl)cc1` it is -67.7%. With `COc1cc(C(=O)Nc2ccc(S(=O)(=O)NC(C)C)cc2)cc(OC)c1OC`, the “hERG current change (%, negative = inhibition) at 10uM” value is recorded as -2.49%. Take `COc1ccc(OCC(=O)Nc2ccc3c(c2)n(C)c(=O)n3C)cc1`: the “hERG current change (%, negative = inhibition) at 10uM” value amounted to -3.51%.

For `Cc1cc(N2CCN(c3ccccc3)CC2)nc2ccccc12`, the “hERG current change (%, negative = inhibition) at 10uM” value came to 3.04%. On to `CSCC(C)N1CCC(n2nccc2NC(=O)CCCc2ccccc2)CC1` (centres unmarked), for which the “hERG current change (%, negative = inhibition) at 10uM” value is -47.5%. For `CN1C2C=C(N(CCc3ccccc3)C(=O)c3ccc(Cl)cc3)CC1CC2.Cl` (centres unmarked), the “hERG current change (%, negative = inhibition) at 10uM” value is given as -74.8%. In the case of `O=C(Nc1ccc([N+](=O)[O-])cc1)Nc1nc(-c2ccc(Cl)s2)cs1` it was 25.7%; in that of `Cc1cc2nc(CO)[nH]c2cc1C`, 14.9%; in that of `CN1CCN(c2ccc(NC(=O)c3cc([N+](=O)[O-])ccc3N3CCOCC3)cc2)CC1`, -2.4%. As to `Cc1ccc(NC(=O)NCC2CCN(Cc3cccc(Cl)c3)CC2)cc1Cl`, the “hERG current change (%, negative = inhibition) at 10uM” value is given as -19.7%.

In the case of `CCOC(=O)N1CCC(N2Cc3cccc(C(=O)NCc4ccc(C)cc4)c3C2=O)CC1`, the “hERG current change (%, negative = inhibition) at 10uM” value is reported as -42.6%. In the case of `O=C(/C=C/c1cccs1)N1CCN(Cc2ccc3c(c2)OCO3)CC1` it was -47.9%.

For the molecule `COCCCn1c(C(=O)N2CC(C)OC(C)C2)cc2c(=O)n3cccc(C)c3nc21` (centres unmarked), the “hERG current change (%, negative = inhibition) at 10uM” value is on record as 0.735%.
